The source of these data is PubChem BioAssay (Tox21).

Experiment [1] is described as follows: qHTS assay to test for compound auto fluorescence at 460 nm (blue) in HEK293 cell free culture (AID 720681). The method in brief:
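Blue fluorescence (Ex 405/Em 460 nm, triamterene-equivalent) was read immediately after pin transfer of compound or DMSO into medium (DMEM, 10% FBS) without cells.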

Experiment [2] can be described thus: qHTS assay to test for compound auto fluorescence at 535 nm (green) in HEK293 cell free culture (AID 720682). The method in brief: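 Compounds were pin-transferred into cell-free DMEM with 10% FBS, and green fluorescence was read at excitation 485 nm and emission 535 nm. Intensities were expressed as fluorescein-equivalent values.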
Experiment [3] in a line: qHTS assay to test for compound auto fluorescence at 590 nm (red) in HEK293 cell free culture (AID 720683). The method, boiled down:
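Red-channel autofluorescence of compounds in culture medium (DMEM, 10% FBS), no cells, measured at 540/590 nm. Rose Bengal sodium is the reference fluorophore for equivalence.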

The nature of experiment [4]: qHTS assay to test for compound auto fluorescence at 590 nm (red) in HepG2 cell free culture (AID 720684). The method, boiled down: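 Steps: dispense MEM/10% FBS medium, no cells; pin compound or DMSO vehicle; read red channel, Ex/Em 540/590 nm. Output given as Rose Bengal sodium equivalents.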
Experiment [5] in a line: qHTS assay to test for compound auto fluorescence at 460 nm (blue) in HepG2 cell free culture (AID 720685). The method in brief:
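Compound (23 nL) or DMSO pinned into cell-free MEM with 10% FBS; blue fluorescence read at 405/460 nm excitation/emission, expressed as auto-fluorescence equivalency to triamterene.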

Experiment [6] in a line: qHTS assay to test for compound auto fluorescence at 535 nm (green) in HepG2 cell free culture (AID 720686).
The nature of experiment [7]: qHTS assay to test for compound auto fluorescence at 460 nm (blue) in HepG2 cells (AID 720687). The method, boiled down: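 Blue-channel autofluorescence (Ex/Em 405/460 nm, triamterene-equivalent) was measured after 1 hr compound exposure at 37 C, 5% CO2. Cells were HepG2, plated overnight at 37 C in MEM plus 10% FBS.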
Experiment [8] concerns the target Glucocorticoid receptor (Homo sapiens) (UniProt P04150). In words: qHTS assay to identify small molecule agonists of the glucocorticoid receptor (GR) signaling pathway (AID 720691; active means well fitted activation curve with a large enough effect in the signal ratio in the repeat runs, not every such curve was filed as active; the % refers to the signal ratio). The method in brief:
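qHTS in GR-bla HeLa cells: 4 h settling at 37 C/5% CO2, 18 h compound incubation at 37 C, 2 h LiveBLAzer B/G FRET substrate at room temperature, fluorescence intensity measured.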

For experiment [9] the target is unchanged. In words: qHTS assay to identify small molecule antagonists of the glucocorticoid receptor (GR) signaling pathway (AID 720692; active means well fitted inhibition curve with a large enough effect in the signal ratio in the repeat runs, not every such curve was filed as active; the % refers to the signal ratio). The method in brief: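 Inhibition of glucocorticoid signalling is measured in HeLa cells with a GRE-controlled beta-lactamase reporter; cells are co-treated with compound and 5 nM dexamethasone (final) for 18 h before FRET substrate readout.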

The nature of experiment [10]: qHTS assay to identify small molecule antagonists of the glucocorticoid receptor (GR) signaling pathway - cell viability counter screen (AID 720693). Further: nearly all actives have a fitted effect of over 55% in size.
A short description of experiment [11]: qHTS assay for identifying genotoxic compounds that show differential cytotoxicity against isogenic chicken DT40 cell lines with known DNA damage response pathways - wild type cell line (AID 743012). Further: nearly all actives have a fitted effect of over 60% in size. The method, boiled down:
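First, wild type DT40 cells were plated at 300 per well and equilibrated about 0.5 h at 37 C/5% CO2. Next, compounds in DMSO were added and exposure lasted 40 h. Finally, CellTiter-Glo was added for 30 min at room temperature and luminescence recorded.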

Experiment [12] is described as follows: qHTS assay for identifying genotoxic compounds that show differential cytotoxicity against isogenic chicken DT40 cell lines with known DNA damage response pathways - Rev3 mutant cell line (AID 743014). Further: nearly all actives have a fitted effect of over 55% in size. Further: potency means the concentration at half of the fitted maximal effect.
The nature of experiment [13]: qHTS assay to identify small molecule antagonists of the androgen receptor (AR) signaling pathway - cell viability counter screen (AID 743033; further: nearly all actives have a fitted effect of over 45% in size).
Experiment [14] is described as follows: qHTS assay to identify small molecule antagonists of the androgen receptor (AR) signaling pathway using the MDA cell line - cell viability counter screen (AID 743041; further: nearly all actives have a fitted effect of over 45% in size). The method in brief:
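Cells were plated at 3,000 per well and left 5 h. Compounds in DMSO were then pinned in, followed by R1881. After 16 h at 37C, CellTiter-Fluor fluorescence gave viability.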

Experiment [15] in a line: qHTS assay to identify small molecule antagonists of the thyroid receptor (TR) signaling pathway - cell viability counter screen (AID 743064). Further: nearly all actives have a fitted effect of over 50% in size. The method in brief: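 In-well cytotoxicity read by CellTiter-Fluor (30 min, 37 C) following 23.5 h exposure of GH3 cells bearing a TRE-luciferase sensor. Compounds were added alongside 1 nM (final) T3 to drive TR transactivation.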

Experiment [16] can be described thus: qHTS assay for identifying genotoxic compounds that show differential cytotoxicity against isogenic chicken DT40 cell lines with known DNA damage response pathways - Rad54/Ku70 mutant cell line (AID 743015). Further: nearly all actives have a fitted effect of over 60% in size. Further: potency means the concentration at half of the fitted maximal effect.
Experiment [17] has as its target Androgen receptor (Homo sapiens) (UniProt P10275). The experiment can be described thus: qHTS assay to identify small molecule agonists of the androgen receptor (AR) signaling pathway using the MDA cell line (AID 743040; further: nearly all actives have a fitted effect of over 20% in size). The method in brief:
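Cells plated, 5 h at 37C/0% CO2; compound or DMSO pinned; 16 h at 37C; ONE-Glo added; luminescence measured after 30 min at room temperature. Reporter line: MDA-kb2 with MMTV-luciferase responsive to AR and GR.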

Experiment [18] shares this target. In words: qHTS assay to identify small molecule antagonists of the androgen receptor (AR) signaling pathway (AID 743035; active means well fitted inhibition curve with a large enough effect in the signal ratio in the repeat runs, not every such curve was filed as active; the % refers to the signal ratio). The method, boiled down: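 Beta-lactamase FRET read (2 h RT incubation with LiveBLAzer B/G) following 16 h of compound plus R1881 treatment of AR-UAS-bla HEK293 cells, which had been pre-incubated 4 h at 37C.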
The target is the same in experiment [19]. The experiment can be described thus: qHTS assay to identify small molecule agonists of the androgen receptor (AR) signaling pathway (AID 743036; active means well fitted activation curve with a large enough effect in the signal ratio in the repeat runs, with a control signal flat, not every such curve was filed as active; the % refers to the signal ratio). The method in brief:
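Activation was read as beta-lactamase FRET signal from LiveBLAzer B/G substrate, added for 2 h at room temperature. Before that, GeneBLAzer AR-UAS-bla GripTite (HEK293) cells had 16 h compound exposure at 37C.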

SMILES strings stand for the structures. Records with an inconclusive call do not appear. Active and inactive are the calls of the source. Unless noted, the call rests on the fitted dose curve; in most records, active means well fitted curve in the direction sought with a large enough effect in the repeat runs; inconclusive means weak or mixed curves; inactive means no such curve, though single readings can be large; an effect the other way counts as inactive or inconclusive.

Chain of Glucocorticoid receptor (Homo sapiens) (P04150 whole entry, looked up): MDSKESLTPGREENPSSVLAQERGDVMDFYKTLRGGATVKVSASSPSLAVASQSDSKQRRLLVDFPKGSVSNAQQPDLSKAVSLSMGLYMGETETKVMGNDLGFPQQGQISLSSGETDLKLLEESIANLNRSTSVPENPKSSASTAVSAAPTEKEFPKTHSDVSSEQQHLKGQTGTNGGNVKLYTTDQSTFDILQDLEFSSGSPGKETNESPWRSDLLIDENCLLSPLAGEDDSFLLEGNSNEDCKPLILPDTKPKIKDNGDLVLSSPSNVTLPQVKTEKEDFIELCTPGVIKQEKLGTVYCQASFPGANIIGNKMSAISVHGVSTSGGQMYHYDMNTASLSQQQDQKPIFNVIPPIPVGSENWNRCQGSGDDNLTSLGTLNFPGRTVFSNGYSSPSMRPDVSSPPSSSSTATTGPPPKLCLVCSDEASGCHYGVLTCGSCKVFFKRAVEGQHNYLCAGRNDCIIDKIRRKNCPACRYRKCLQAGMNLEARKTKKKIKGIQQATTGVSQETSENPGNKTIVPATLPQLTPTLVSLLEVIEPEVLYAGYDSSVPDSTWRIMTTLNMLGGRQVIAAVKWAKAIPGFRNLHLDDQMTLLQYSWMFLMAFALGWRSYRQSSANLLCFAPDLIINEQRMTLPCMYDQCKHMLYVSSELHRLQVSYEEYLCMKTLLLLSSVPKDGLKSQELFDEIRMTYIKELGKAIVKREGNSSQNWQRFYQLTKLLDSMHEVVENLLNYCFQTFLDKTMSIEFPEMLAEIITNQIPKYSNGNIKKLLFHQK
Chain of Androgen receptor (Homo sapiens) (P10275 whole entry, looked up): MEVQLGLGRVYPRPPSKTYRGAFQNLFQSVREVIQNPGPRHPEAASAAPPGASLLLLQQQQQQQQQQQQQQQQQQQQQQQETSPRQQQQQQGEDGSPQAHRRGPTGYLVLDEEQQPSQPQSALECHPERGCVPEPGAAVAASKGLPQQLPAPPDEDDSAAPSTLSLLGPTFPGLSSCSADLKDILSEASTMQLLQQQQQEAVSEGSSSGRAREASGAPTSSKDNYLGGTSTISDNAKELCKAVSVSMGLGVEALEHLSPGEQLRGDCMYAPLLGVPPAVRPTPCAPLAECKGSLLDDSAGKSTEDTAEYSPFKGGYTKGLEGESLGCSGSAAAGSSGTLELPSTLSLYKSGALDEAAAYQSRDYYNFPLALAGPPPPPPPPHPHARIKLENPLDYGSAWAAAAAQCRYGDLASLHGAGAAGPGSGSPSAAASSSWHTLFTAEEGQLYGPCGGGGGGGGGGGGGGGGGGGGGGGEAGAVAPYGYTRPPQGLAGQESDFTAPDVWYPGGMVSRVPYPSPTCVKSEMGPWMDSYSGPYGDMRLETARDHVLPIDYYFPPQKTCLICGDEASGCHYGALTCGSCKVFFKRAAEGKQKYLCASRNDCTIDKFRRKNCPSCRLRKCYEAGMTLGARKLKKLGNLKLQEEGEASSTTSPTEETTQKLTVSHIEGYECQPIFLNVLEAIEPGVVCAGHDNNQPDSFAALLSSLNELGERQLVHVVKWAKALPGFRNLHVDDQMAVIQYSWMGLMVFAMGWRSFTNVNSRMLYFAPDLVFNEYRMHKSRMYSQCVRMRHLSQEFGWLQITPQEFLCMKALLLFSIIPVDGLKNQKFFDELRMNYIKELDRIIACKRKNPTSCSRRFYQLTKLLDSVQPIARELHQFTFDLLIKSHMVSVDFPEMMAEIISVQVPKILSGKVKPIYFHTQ

For the molecule `OCCBr`, the molecule was called inactive in experiment [1], in experiment [2], in experiment [3], in [4], in [5] and in experiment [6]. For the same molecule, the molecule was called inactive in experiment [7] and in [8]. For the same molecule, the Potency entry in [9], in [10], in experiment [11], in experiment [13], in [14] and in experiment [15] was “inactive” in each case. The Potency in experiment [12] was 19.4 µM (active).

`CC(Oc1ccc(Oc2ncc(C(F)(F)F)cc2Cl)cc1)C(=O)O` (stereo not given): the molecule was called inactive in [1], in experiment [2], in [3], in [4], in experiment [5] and in experiment [6]. For the same molecule, the result in experiment [8] was inactive. The Potency was 68.6 µM (active) in [12] and 61.1 µM (active) in experiment [16]. For the same molecule, the Potency result in experiment [17] and in experiment [15] was “inactive” throughout.

Regarding `O=[N+]([O-])c1cccc(O)c1`, the result in [1], in [2], in experiment [3], in experiment [4], in experiment [5] and in experiment [6] was inactive. Further, the outcome in experiment [7] was inactive. Moreover, the Potency entry in experiment [10], in [11], in [16], in experiment [13], in [14] and in [15] was “inactive” throughout.

On to `CC1(C)C(=O)NC(=O)NC1=O`, for which the call in experiment [1], in experiment [2], in experiment [3], in experiment [4], in experiment [5] and in experiment [6] was inactive. Besides, the molecule was called inactive in [7] and in experiment [8]. The Potency entry in experiment [9], in [10], in [11], in experiment [12], in experiment [16] and in experiment [13] was “inactive” in each case. In addition, the Potency entry in experiment [14] and in [15] was “inactive” in each case.

Turning to `CCC#N`, the outcome in experiment [1], in [2], in experiment [3], in experiment [4], in experiment [5] and in experiment [6] was inactive. Moreover, the call in experiment [7] and in experiment [8] was inactive. Moreover, the Potency entry in [9], in experiment [10], in [11], in experiment [12], in experiment [16] and in experiment [14] was “inactive” each time. Also, the Potency entry in [15] was “inactive”.

On to `CC1CCCCC1NC(=O)Nc1ccccc1` (stereo not given), for which the outcome in experiment [1], in [3], in experiment [4], in experiment [5], in experiment [6] and in experiment [7] was inactive. In addition, in experiment [8], the call was inactive. The Potency entry in experiment [9], in experiment [10], in experiment [13], in [14] and in [15] was “inactive” throughout.

Take `COc1cc(OC)nc(Oc2cccc(Oc3nc(OC)cc(OC)n3)c2C(=O)O)n1`: the call in experiment [1], in [2], in experiment [3], in experiment [4], in [5] and in experiment [6] was inactive. Further, the molecule was classed as inactive in experiment [7] and in experiment [19]. Further, the Potency entry in [10], in experiment [11], in [12], in experiment [16], in [13] and in experiment [18] was “inactive” in each case. The Potency entry in [17] and in [14] was “inactive” each time.

Consider `CC(C=O)Cc1ccc2c(c1)OCO2` (stereo not given), for which the result in experiment [1], in [2], in [3], in experiment [4], in experiment [5] and in experiment [6] was inactive. In experiment [8], the result was inactive. For the same molecule, the Potency entry in [11], in [16], in [13], in experiment [14] and in experiment [15] was “inactive” each time.

For the molecule `CCSC(=O)N(CC)C1CCCCC1`, the molecule was classed as inactive in experiment [1], in experiment [2], in [3], in experiment [4], in experiment [5] and in experiment [6]. Also, the molecule was classed as inactive in experiment [7] and in experiment [8]. Moreover, the Potency result in experiment [10], in [11], in experiment [12], in experiment [16], in experiment [13] and in experiment [14] was “inactive” in each case. For the same molecule, the Potency entry in [15] was “inactive”.
